Test results taken from PubChem BioAssay AID1159580 (chemical genetic matrix, 2015).
Screen size: about 5,500 compounds; about 2,000 (36%) were called active. Another 18% or so got no clear call; they are omitted. No stated cut-off is given here; in the data, active means normalized growth mostly below about 0.91 (no sharp cut-off); inconclusive means no clear call, values can overlap the other calls; inactive means mostly above about 0.92. This is one part of the list.

Assay: chemical genetic growth profiling, strain panel (AID 1159580);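 further: tested at 20 µM; growth read once vehicle control cultures reached saturation at 30 °C; 1 = growth at the plate median or of vehicle wells; lower values mean less growth of the strain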
Settings: growth OD

Measured: normalized growth

COC(=O)Oc1ccccc1C(=O)O
inactive: S. cerevisiae deletion strains, locus YAL013W, strain DEP1, active compounds read low 1.02 | S. cerevisiae deletion strains, locus YBR021W, strain FUR4, active compounds read low 0.976 | S. cerevisiae deletion strains, locus YBR229C, strain ROT2, active compounds read low 1.01 | S. cerevisiae deletion strains, locus YCL029C, strain bik1, active compounds read low 1.01 | S. cerevisiae deletion strains, locus YDL035C, strain GPR1, active compounds read low 0.995 | S. cerevisiae deletion strains, locus YDL074C, strain BRE1, active compounds read low 1.04 | S. cerevisiae deletion strains, locus YDL101C, strain DUN1, active compounds read low 1.02 | S. cerevisiae deletion strains, locus YDL134C, strain PPH21, active compounds read low 0.991 | S. cerevisiae deletion strains, locus YDL185W, strain tfp1, active compounds read low 1.01 | S. cerevisiae deletion strains, locus YDL192W, strain arf1, active compounds read low 1.02 | S. cerevisiae deletion strains, locus YDR101C, strain arx1, active compounds read low 1.01 | S. cerevisiae deletion strains, locus YDR162C, strain NBP2, active compounds read low 0.99 | S. cerevisiae deletion strains, locus YDR318W, strain mcm21, active compounds read low 1.01 | S. cerevisiae deletion strains, locus YDR388W, active compounds read low 1.01 | S. cerevisiae deletion strains, locus YDR502C, strain sam2, active compounds read low 1.01 | S. cerevisiae deletion strains, locus YEL061C, strain CIN8, active compounds read low 1.01 | S. cerevisiae deletion strains, locus YER110C, active compounds read low 1.03 | S. cerevisiae deletion strains, locus YER155C, strain BEM2, active compounds read low 1.01 | S. cerevisiae deletion strains, locus YER167W, strain BCK2, active compounds read low 1.01 | S. cerevisiae deletion strains, locus YGL078C, strain dbp3, active compounds read low 1.01 | S. cerevisiae deletion strains, locus YGL086W, strain mad1, active compounds read low 1.01 | S. cerevisiae deletion strains, locus YGL248W, strain PDE1, active compounds read low 1.01 | S. cerevisiae deletion strains, locus YGR135W, strain pre9, active compounds read low 1.01 | S. cerevisiae deletion strains, locus YGR252W, strain gcn5, active compounds read low 1.01 | S. cerevisiae deletion strains, locus YHR030C, strain SLT2, active compounds read low 1.01 | S. cerevisiae deletion strains, locus YHR079C, strain IRE1 (second series), active compounds read low 1.01 | S. cerevisiae deletion strains, locus YHR094C, strain hxt1, active compounds read low 1.02 | S. cerevisiae deletion strains, locus YHR129C, strain ARP1, active compounds read low 1.01 | S. cerevisiae deletion strains, locus YHR200W, strain rpn10, active compounds read low 1.02 | S. cerevisiae deletion strains, locus YIL066C, strain RNR3, active compounds read low 0.987 | S. cerevisiae deletion strains, locus YIL073C, strain SPO22, active compounds read low 1.03 | S. cerevisiae deletion strains, locus YIL125W, strain kgd1, active compounds read low 1.02 | S. cerevisiae deletion strains, locus YIR030C, strain dcg1, active compounds read low 1.01 | S. cerevisiae deletion strains, locus YJL095W, strain BCK1, active compounds read low 1.05 | S. cerevisiae deletion strains, locus YJL134W, strain LCB3, active compounds read low 1.01 | S. cerevisiae deletion strains, locus YJL168C, strain set2, active compounds read low 1.03 | S. cerevisiae deletion strains, locus YJL187C, strain SWE1 (second series), active compounds read low 1.02 | S. cerevisiae deletion strains, locus YJR043C, strain POL32, active compounds read low 0.983 | S. cerevisiae deletion strains, locus YKL009W, strain mrt4, active compounds read low 1.01 | S. cerevisiae deletion strains, locus YKL068W, active compounds read low 1 | S. cerevisiae deletion strains, locus YKL085W, strain MDH1 (second series), active compounds read low 1.01 | S. cerevisiae deletion strains, locus YKL085W, strain MDH1, active compounds read low 1.01 | S. cerevisiae deletion strains, locus YKL190W, strain CNB1, active compounds read low 1.02 | S. cerevisiae deletion strains, locus YKR001C, strain vps1, active compounds read low 1.01 | S. cerevisiae deletion strains, locus YLR039C, strain RIC1, active compounds read low 1.02 | S. cerevisiae deletion strains, locus YLR058C, strain SHM2, active compounds read low 1.01 | S. cerevisiae deletion strains, locus YLR102C, strain apc9, active compounds read low 1.02 | S. cerevisiae deletion strains, locus YLR262C, strain YPT6, active compounds read low 1.04 | S. cerevisiae deletion strains, locus YLR268W, strain sec22, active compounds read low 1.02 | S. cerevisiae deletion strains, locus YLR330W, strain CHS5, active compounds read low 1.01 | S. cerevisiae deletion strains, locus YLR342W, strain FKS1 (second series), active compounds read low 0.995 | S. cerevisiae deletion strains, locus YLR371W, strain rom2, active compounds read low 1.02 | S. cerevisiae deletion strains, locus YLR418C, strain cdc73, active compounds read low 1.06 | S. cerevisiae deletion strains, locus YML016C, strain PPZ1, active compounds read low 0.999 | S. cerevisiae deletion strains, locus YML032C, strain rad52, active compounds read low 1.01 | S. cerevisiae deletion strains, locus YML124C, strain tub3, active compounds read low 1.01 | S. cerevisiae deletion strains, locus YMR078C, strain ctf18, active compounds read low 1.02 | S. cerevisiae deletion strains, locus YMR223W, strain ubp8, active compounds read low 1.01 | S. cerevisiae deletion strains, locus YMR263W, strain SAP30, active compounds read low 1.03 | S. cerevisiae deletion strains, locus YMR307W, strain GAS1, active compounds read low 1.06 | S. cerevisiae deletion strains, locus YNL067W, strain RPL9B, active compounds read low 1.07 | S. cerevisiae deletion strains, locus YNL128W, strain TEP1, active compounds read low 1.02 | S. cerevisiae deletion strains, locus YNL153C, strain GIM3, active compounds read low 1.03 | S. cerevisiae deletion strains, locus YNL233W, strain BNI4, active compounds read low 1.01 | S. cerevisiae deletion strains, locus YNL250W, strain rad50, active compounds read low 1.04 | S. cerevisiae deletion strains, locus YNL271C, strain bni1, active compounds read low 1.02 | S. cerevisiae deletion strains, locus YNL298W, strain CLA4, active compounds read low 1.02 | S. cerevisiae deletion strains, locus YNL307C, strain MCK1, active compounds read low 1.02 | S. cerevisiae deletion strains, locus YNR052C, strain pop2, active compounds read low 1.02 | S. cerevisiae deletion strains, locus YOL012C, strain htz1 0.797 | S. cerevisiae deletion strains, locus YOL147C, strain pex11, active compounds read low 1.02 | S. cerevisiae deletion strains, locus YOR061W, strain CKA2, active compounds read low 1.01 | S. cerevisiae deletion strains, locus YOR069W, strain VPS5, active compounds read low 1.01 | S. cerevisiae deletion strains, locus YOR136W, strain idh2, active compounds read low 1.02 | S. cerevisiae deletion strains, locus YOR144C, strain elg1, active compounds read low 1.02 | S. cerevisiae deletion strains, locus YOR184W, strain ser1, active compounds read low 1.02 | S. cerevisiae deletion strains, locus YOR316C, strain cot1, active compounds read low 1.02 | S. cerevisiae deletion strains, locus YPL241C, strain CIN2, active compounds read low 1 | S. cerevisiae deletion strains, locus YPR119W, strain clb2, active compounds read low 1.02 | S. cerevisiae deletion strains, locus YPR141C, strain kar3, active compounds read low 1.03 | S. cerevisiae deletion strains, locus YPR163C, strain tif3, active compounds read low 1.01 | S. cerevisiae deletion strains, locus YPR167C, strain met16, active compounds read low 1.01 | S. cerevisiae deletion strains, strain wtn01, active compounds read low 1.01 | S. cerevisiae strains, strain wild type, active compounds read low 1.02
